A short description of test [1]: HepG2 liver cancer cell viability effects, profiling panel, resazurin fluorescence, 24 h, PK04 Diversity Set (AID 1172). Note: test concentration not given here. As to conditions: higher = more signal.
Test [2] can be described thus: basal S. cerevisiae growth modulation, no modifier, primary screen, OD600, strain BY4716, 24 h, basal condition (AID 1173). Particulars: OD600, 24 h, higher = more signal, called active from +8 up or from −8 down.
Test [3] in a line: MM1S myeloma cell viability, profiling panel, resazurin fluorescence, basal, 24 h, PK04 Diversity Set (AID 1174). Note: test concentration not given here. Particulars: higher = more signal, called active from +8 up or from −8 down. On the technique in general: The colour change of resazurin is a common sign of viable cells or microbes.
Test [4] addresses Dihydroorotate dehydrogenase (quinone), mitochondrial (Plasmodium falciparum (isolate 3D7)) (UniProt Q08210). As to the kind of experiment: PfDHODH enzyme inhibitors, primary screen, biochemical, C-terminal His tag, absorbance 600 nm (AID 1175).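 Note: recombinant parasite enzyme with a five histidine tag at its C terminus; test concentration not given here.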 Particulars: DCIP absorbance 600 nm, higher = more signal, called active from +8 up or from −8 down.
Test [5] in a line: P. aeruginosa biofilm formation inhibitors, primary screen, strain PAO1, LB-PBS medium, absorbance 600 nm (AID 1176). Note: test concentration not given here. Particulars: P. aeruginosa PAO1 growth/biofilm, A600, 12 h; higher = more signal.
Test [6] can be described thus: S. cerevisiae RM11-1a growth modifiers, primary screen, strain RM11-1a, OD600, basal, 24 h (AID 1177).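 Note: cultures grown under basal conditions with no added stressor; test concentration not given here.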 Particulars: OD600, 24 h, higher = more signal, called active from +8 up or from −8 down.
Test [7] in a line: E. coli acrAB mutant growth effects, primary screen, E. coli filamentation inducers, strain DRC39, OD650, 24 h (AID 1178).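 Note: growth measured as culture turbidity by optical density at 650 nm; test concentration not given here.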 As to conditions: higher = more signal, called active from +8 up or from −8 down.
The nature of test [8]: E. coli acrAB mutant growth effects, primary screen, E. coli filamentation inducers, strain DRC39, OD650, 48 h (AID 1179).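 Note: screen aims at cell division blockers that make cells filament.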 Particulars: E. coli DRC39 delta-acrAB growth, higher = more signal, called active from +8 up or from −8 down.
Test [9] in a line: RPMI8226 myeloma cell viability, profiling panel, resazurin fluorescence, basal, 24 h, PK04 Diversity Set (AID 1180).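 Note: RPMI8826 multiple myeloma cell line at 5000 cells per well; test concentration not given here.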 As to conditions: higher = more signal.
Test [10] addresses E3 ubiquitin-protein ligase XIAP (Homo sapiens) (UniProt P98170). As to the kind of experiment: XIAP binders, primary screen, biophysical, small-molecule microarray, fluorescence 635 nm (AID 1181).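 Note: score merges 667 nm emission and signal to noise over triplicate slides.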 Particulars: small-molecule microarray binding, higher = more signal.

SMILES strings stand for the structures. Calls of active or inactive are those of the source. Unless noted, the rule behind the calls is not given here.

Chain of Dihydroorotate dehydrogenase (quinone), mitochondrial (Plasmodium falciparum (isolate 3D7)) (Q08210 whole entry, looked up): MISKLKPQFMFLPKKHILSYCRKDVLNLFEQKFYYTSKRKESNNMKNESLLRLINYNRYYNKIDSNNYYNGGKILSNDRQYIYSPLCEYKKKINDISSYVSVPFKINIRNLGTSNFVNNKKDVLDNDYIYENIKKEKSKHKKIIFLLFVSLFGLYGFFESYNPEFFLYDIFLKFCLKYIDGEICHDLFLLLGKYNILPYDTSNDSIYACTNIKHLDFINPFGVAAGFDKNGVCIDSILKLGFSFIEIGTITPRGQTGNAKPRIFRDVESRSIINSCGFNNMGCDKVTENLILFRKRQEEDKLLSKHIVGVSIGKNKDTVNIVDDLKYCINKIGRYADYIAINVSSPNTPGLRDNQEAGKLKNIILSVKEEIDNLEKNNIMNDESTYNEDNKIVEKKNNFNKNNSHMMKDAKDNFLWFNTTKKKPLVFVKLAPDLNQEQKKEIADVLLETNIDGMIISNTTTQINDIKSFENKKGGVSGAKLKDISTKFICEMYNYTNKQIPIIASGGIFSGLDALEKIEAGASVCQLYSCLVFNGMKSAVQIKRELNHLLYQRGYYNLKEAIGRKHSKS
Chain of E3 ubiquitin-protein ligase XIAP (Homo sapiens) (P98170 whole entry, looked up): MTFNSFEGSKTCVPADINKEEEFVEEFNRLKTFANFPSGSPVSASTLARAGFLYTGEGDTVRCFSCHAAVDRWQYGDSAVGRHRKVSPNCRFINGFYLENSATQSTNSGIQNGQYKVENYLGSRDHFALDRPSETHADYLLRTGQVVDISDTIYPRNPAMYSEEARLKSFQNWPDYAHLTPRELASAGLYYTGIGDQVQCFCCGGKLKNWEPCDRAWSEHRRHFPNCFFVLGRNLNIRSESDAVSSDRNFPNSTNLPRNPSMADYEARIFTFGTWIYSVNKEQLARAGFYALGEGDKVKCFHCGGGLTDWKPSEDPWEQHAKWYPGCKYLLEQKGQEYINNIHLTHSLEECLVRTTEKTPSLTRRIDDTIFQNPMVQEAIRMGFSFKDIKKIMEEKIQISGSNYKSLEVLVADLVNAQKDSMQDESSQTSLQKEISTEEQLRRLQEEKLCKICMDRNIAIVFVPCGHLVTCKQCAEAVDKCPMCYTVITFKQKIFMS

As to `[N-]=[N+]=Nc1ccccc1[C@H]1OC(c2ccc(OCCCO)cc2)=N[C@@]1(Cc1ccccc1)C(=O)N1CCOCC1`, the z-score in test [1] was -1.28; in test [2], -1.33 (inactive); in test [3] it was -2.81 (inactive); in test [5] it was 0.948 (inactive); in [6] it was 0.711 (inactive); in test [7], 0.226 (inactive). In addition, the z-score is -0.927 (inactive) in test [8] and -4.56 in test [9]. The composite z-score was 0.396 (inactive) in test [4] and -0.0917 in test [10].
For the molecule `[N-]=[N+]=NCc1ccccc1[C@H]1OC(c2ccc(OCCCO)cc2)=N[C@@]1(Cc1ccccc1)C(=O)N1CCCCC1`, the z-score in test [1] is 0.804; in test [2], -1.95 (inactive); in [3], -1.71 (inactive); in test [5], -0.441 (inactive); in [6], -0.923 (inactive); in [7], 1.29 (inactive). Further, the z-score in [8] is 1.25 (inactive); in test [9] it was -0.941. Besides, the composite z-score in [4] is 0.451 (inactive); in test [10], -0.0622.
For the molecule `C=C(/C(=C/C[C@H](OC(C)=O)c1ccc(OCCO)cc1)c1cc(C(=O)OC)ccc1OC)C(C)C`, the z-score was 1.5 in test [1]; -0.962 (inactive) in test [2]; 0.012 (inactive) in test [3]; 0.613 (inactive) in [5]; -0.0571 (inactive) in test [6]; 0.483 (inactive) in test [7]. Besides, the z-score is 0.232 (inactive) in test [8] and 0.0628 in test [9]. Moreover, the composite z-score in test [4] was -0.858 (inactive); in [10], -0.307.
Consider `CCCNC(=O)[C@@H]1c2ccccc2C(=O)N(Cc2ccccc2OC)[C@H]1c1ccc(CO)cc1`, for which the z-score in test [1] was -0.314; in test [2], -0.42 (inactive); in [3] it was -1.32 (inactive); in test [5], -0.0933 (inactive); in test [6], 0.262 (inactive); in [7], 0.324 (inactive). Further, the values for the z-score in test [8] and in test [9] were 0.285 (inactive) and -0.694, respectively. The figures for the composite z-score in [4] and in test [10] were -0.486 (inactive) and -0.113, respectively.
As for `COc1ccc([Si](C)(C)[C@@H]2[C@@H](CCn3cc([C@H](O)c4ccccc4)nn3)O[C@]3(C(=O)N(Cc4cccc(N5CCC5=O)c4)c4ccccc43)[C@H]2C)cc1`, the z-score in test [1] was 0.736; in test [2], -0.0294 (inactive); in test [3], -0.939 (inactive); in test [5], 2.05 (inactive); in test [6] it was 1.01 (inactive); in test [7], 0.603 (inactive). In addition, the values for the z-score in test [8] and in test [9] were 0.127 (inactive) and 0.123, respectively. For the same molecule, the composite z-score in test [4] was 0.219 (inactive); in [10] it was 0.0345.
On to `O=C1O[C@H](c2ccccc2)[C@H](c2ccccc2)N2[C@H]1[C@@H](C(=O)NC[C@H](O)c1ccccc1)[C@]1(C(=O)Nc3ccc(C#CC4=CCCCC4)cc31)[C@H]2c1ccccc1OCCO`, for which the z-score is -2.02 in test [1]; 1.89 (inactive) in test [2]; -6.77 (inactive) in test [3]; 2.9 (inactive) in test [5]; 1.96 (inactive) in test [6]; -0.561 (inactive) in test [7]. Further, the z-score was 0.105 (inactive) in [8] and -6.5 in test [9]. Moreover, the composite z-score in test [4] was -0.894 (inactive); in [10], -0.144.
As to `O=C1[C@H]2C=C(I)[C@H](C[C@@H]2OCCCCO)[C@@]12CO2`, the z-score in test [1] is 0.187; in test [2], -1.19 (inactive); in test [3] it was -0.536 (inactive); in test [5], 0.13 (inactive); in test [6], -0.192 (inactive); in [7] it was -0.682 (inactive). The z-score in test [8] was -0.405 (inactive); in test [9], -0.304. Also, the values for the composite z-score in test [4] and in test [10] were -0.543 (inactive) and -0.0448, respectively.
With `C[C@H]1C2[C@H](Cc3ccccc3)NC(=O)[C@]23C(=O)NCC(=O)N2CCC[C@H]2C(=O)NC/C=C/CCC/C=C/C3[C@@H]2O[C@]12C` (stereo not given in full), the z-score is -1.11 in test [1]; -1.17 (inactive) in test [2]; -0.111 (inactive) in test [3]; -0.578 (inactive) in test [5]; -0.0879 (inactive) in [6]; 1.2 (inactive) in test [7]. The z-score in test [8] is 0.601 (inactive); in [9] it was 0.277. In addition, the results for the composite z-score in [4] and in test [10] were -0.0305 (inactive) and -0.152, respectively.
Take `O=C1OCCC/C=C\[C@H]2OC34C=CCN(c5ccc6ccccc6c5)C(=O)[C@H]3N(CCCCCO)C(=O)[C@@H]4C12` (stereo not given in full): the z-score in test [1] was 0.0877; in test [2], -0.801 (inactive); in test [3], -0.377 (inactive); in test [5] it was -0.649 (inactive); in test [6], -0.878 (inactive); in [7], 0.352 (inactive). In addition, the z-score in test [8] was -0.005 (inactive); in [9], 0.408. Besides, the composite z-score in test [4] is -0.338 (inactive); in test [10] it was -0.0541.
With `O=C1C2C=CC(C(O)c3c(F)cccc3Cl)N(Nc3ccccc3F)C2C(=O)N1c1ccccc1` (stereo not given), the z-score in test [1] is -0.269; in test [2], -0.796 (inactive); in [3], -0.819 (inactive); in test [5], 0.447 (inactive); in [6], 0.824 (inactive); in test [7] it was -0.0281 (inactive). For the same molecule, the results for the z-score in test [8] and in test [9] were 0.729 (inactive) and -0.144, respectively. The results for the composite z-score in [4] and in test [10] were -0.303 (inactive) and -0.0749, respectively.
Turning to `CC(=O)NCCCC[C@@H]1NC(=O)[C@H]2C[C@@H](C(=O)O)[C@@H](c3ccc(O)cc3)N2C1=O`, the z-score in [1] is 0.273; in test [2], -1.35 (inactive); in [3] it was -0.481 (inactive); in test [5], 0.711 (inactive); in test [6], 3.29 (inactive); in test [7], -1.91 (inactive). Moreover, the z-score was -0.879 (inactive) in [8] and 0.002 in [9]. In addition, the figures for the composite z-score in test [4] and in test [10] were -0.24 (inactive) and 0.5, respectively.
On to `O=C1O[C@@H](c2ccccc2)[C@@H](c2ccccc2)N2[C@@H](c3ccccc3OCCO)[C@]3(C(=O)Nc4ccc(C#CC5(O)CCCCCC5)cc43)[C@@H](C(=O)N3CCN(c4ncccn4)CC3)[C@H]12`, for which the z-score in test [1] was 0.0783; in [2], 1.62 (inactive); in test [3], -1.18 (inactive); in [5], 1.94 (inactive); in [6], 4.01 (inactive); in [7], -0.418 (inactive). For the same molecule, the z-score is 0.247 (inactive) in test [8] and -0.737 in [9]. Moreover, the composite z-score in [4] was 0.937 (inactive); in [10] it was 0.372.

Values taken from PubChem BioAssay.
